Pin1 inhibitor – qHTS Assay to Find Inhibitors of Pin1. Peptidyl-prolyl cis-trans isomerase NIMA-interacting 1 (Homo sapiens), Q13526. Pin1 FP peptide displacement, HiFluor488, 10 min. Potency, µM (series often up to 115 µM), for inactives: at the top dose activity, negative = inhibition, hits mostly inhibitors. hit rate 0.009% among 390,000. AID 504891, 2011; active = well fitted inhibition curve with a large enough effect in the polarisation, with a control signal flat, not every such curve was filed as active; inconclusive = small, poorly fitted or top-dose-only effect, or effect the other way, or a change in a side signal; inactive = no such curve, though single readings can be large or run the other way; the % refers to the polarisation
Target sequence (Q13526 whole entry, looked up): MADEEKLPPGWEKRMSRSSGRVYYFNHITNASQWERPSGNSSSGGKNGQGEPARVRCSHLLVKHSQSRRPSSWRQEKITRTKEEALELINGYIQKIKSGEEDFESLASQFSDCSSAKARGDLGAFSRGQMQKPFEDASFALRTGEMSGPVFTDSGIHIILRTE
GLS inhibitor – qHTS for Inhibitors of Glutaminase (GLS); Glutaminase kidney isoform, mitochondrial (Homo sapiens), O94925; GLS enzymatic activity, qHTS titration; Potency, µM (series often up to 45.5 µM), for inactives: at the top dose activity change, negative = inhibition, most hits filed as inhibitors; hit rate 0.21% among 410,000; AID 624170, 2012
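hKGA; 45 mM KH2PO4 pH 8.2 + 0.02% Tween-20; cpd via pin tool; 1 mM Gln soln; GluOx/HRP/Amplex Red; RT 30 min; fluor. t0 & final.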
PGK inhibitor – qHTS Assay to Find Inhibitors of Phosphoglycerate Kinase | PGK/GAPDH coupled, Kinase-Glo luminescence, 60 min | Potency, µM (series often up to 57.5 µM), for inactives: top-dose activity change, negative = inhibition, actives largely listed as inhibitors | hit rate 0.043% among 380,000; note: nearly all actives have a fitted effect of over 60% in size
Target sequence (P07378 whole entry, looked up): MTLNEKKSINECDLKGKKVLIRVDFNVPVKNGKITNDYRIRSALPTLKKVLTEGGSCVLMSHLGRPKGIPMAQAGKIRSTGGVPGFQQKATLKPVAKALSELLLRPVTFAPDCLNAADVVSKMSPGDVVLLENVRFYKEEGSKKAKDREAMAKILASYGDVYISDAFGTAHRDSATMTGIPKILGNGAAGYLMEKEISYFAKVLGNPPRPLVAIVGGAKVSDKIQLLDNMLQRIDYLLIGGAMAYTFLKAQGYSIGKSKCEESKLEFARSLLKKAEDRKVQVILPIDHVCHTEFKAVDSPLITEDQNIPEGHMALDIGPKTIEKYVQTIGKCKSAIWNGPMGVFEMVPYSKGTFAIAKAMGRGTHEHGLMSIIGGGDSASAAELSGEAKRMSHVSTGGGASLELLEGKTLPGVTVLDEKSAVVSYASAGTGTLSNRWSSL
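Luminescent ATP detection (Kinase-Glo Plus) follows a 60-minute room-temperature incubation, with wells lacking PGK as controls. Buffer: 100 mM TEA (pH 7.6), 5 mM MgCl2, 0.01% Tween-20. Coupling enzyme GAPDH (100 nM final) supplies unstable 1,3-BPG in-well.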
Tb PFK block – qHTS Assay to Find Inhibitors of T. brucei phosphofructokinase | ATP-dependent 6-phosphofructokinase (Trypanosoma brucei brucei), O15648 | T. brucei PFK, ADP-Glo luminescence | Potency, µM (highest dose often 57.5 µM), for inactives: at the top dose activity, negative = inhibition, most hits filed as inhibitors | hit rate 0.17% among 330,000 | AID 485367, 2010;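 note: 0% = uninhibited 1x PFK enzyme wells and -100% = no-enzyme wells; nearly all actives have a fitted effect of over 60% in size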
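ADP-Glo luminescence quantified ADP after 45 min at room temperature, with 1.25 nM T. brucei PFK, 0.1 mM ATP and 0.5 mM fructose-6-phosphate in pH 8.0 TEA buffer. qHTS titrations up to 57 µM; curves classified by quality.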
B2AR arrestin – qHTS assay of beta-arrestin-biased ligands of beta2-adrenergic receptor; beta-arrestin recruitment to beta2AR, cell-based reporter; hit rate 0.02% among 330,000; AID 492947, 2010; Beta-2 adrenergic receptor (Homo sapiens), P07550; Potency, µM (top dose mostly 46.1 µM), for the others: at the top dose activation, usual class: activators;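 note: 0% = DMSO controls and full agonism = EC100 isoproterenol or metaproterenol; nearly all actives have a fitted effect of over 65% in size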
BCR signal inh – qHTS Assay to Find Inhibitors of Chronic Active B-Cell Receptor Signaling; ABC-DLBCL IkBa-CBG/CBR reporter, luminescence ratio, 4 h; Potency, µM (top dose mostly 46.1 µM), for inactives: at the top dose activity change, negative = inhibition, hits mostly inhibitors; AID 493014, 2011; hit rate 0.05% among 340,000; active = well fitted inhibition curve with a large enough effect in the signal ratio, with a control signal flat, not every such curve was filed as active; inconclusive = small, poorly fitted or top-dose-only effect, or effect the other way, or a change in a side signal; the % refers to the signal ratio;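 note: plate controls were basal doxycycline-induced cells for no effect and cells given 10 µM MG132 for full effect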
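TMD8 ABC-DLBCL cells carrying doxycycline-inducible green luciferase fused to IkappaBalpha plus unfused red luciferase were exposed to compounds (up to 46 uM) for 4 hrs at 37C. Activity came from the overlap-corrected green/red luminescence ratio.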
* hit, by the source's call; i = inactive; ? = inconclusive; · = not tested or not shown; ! = repeats disagree; [ ] = dose if it differs, or a comment. An excerpt weighted towards active compounds, which were near 0.42% of everything screened. Unless noted, calls come from the whole dose curve; as a rule, active = well fitted curve in the direction sought with a large enough effect; inconclusive = small, poorly fitted or top-dose-only effect, or another doubt; inactive = no such curve, though single readings can be large; an effect the other way counts as inactive or inconclusive. Unless noted, % is set by controls: 0 for no effect and ±100 for the full control effect; potency is the fitted concentration of half-maximal effect.

SMILES	Pin1 inhibitor	GLS inhibitor	PGK inhibitor	Tb PFK block	B2AR arrestin	BCR signal inh
CCC[n+]1c2ccccc2cc2ccccc21	-2.0%	?	-7.1%	-0.8%	-0.1%	-15.0%
O=C(O)c1cccc(-n2cccc2/C=C2/NC(=O)N(c3cccc(Cl)c3)C2=O)c1	·	6.1%	?	-25.3%	-0.1%	0.3%
O=C1NC(=S)S/C1=C\C=C\c1ccc([N+](=O)[O-])o1	0.2%	1.8%	28.2µM*	-12.9%	-0.3%	?
CC(=O)Nc1ccc(S(=O)(=O)N2CCN(S(=O)(=O)c3c(F)cccc3F)CC2)cc1	34.1%	·	·	·	·	·
Cc1c(P(=S)(c2ccccc2)c2ccccc2)[n+]2ccccc2n1Cc1ccccc1	1.4%	·	·	·	·	·
Cc1ccc(C)c(-n2c3nc(=O)[nH]c(=O)c-3cc3cc([N+](=O)[O-])ccc32)c1	?	-20.7%	-11.8%	?	-1.1%	?
O=C(CSc1nnc(-c2ccc(Cl)cc2)o1)N1CCOCC1	0.7%	-9.8%	0.6%	-1.2%	0.3%	0.5%
C=C[C@]1(C)C[C@@H](OC(=O)CO)[C@]2(C)C(C)CC[C@]3(CCC(=O)[C@H]32)[C@@H](C)[C@@H]1O (stereo not given in full)	·	-4.9%	·	·	·	·
CC[C@@H]1OC(=O)C[C@H](O)[C@@H](C)[C@@H](O[C@H]2O[C@@H](C)[C@H](O[C@@H]3C[C@](C)(O)[C@H](O)[C@@H](C)O3)[C@@H](N(C)C)[C@@H]2O)[C@@H](C=O)C[C@@H](C)C(=O)/C=C/C(C)=C[C@@H]1CO[C@H]1O[C@@H](C)[C@H](O)[C@H](OC)[C@@H]1OC	·	21.4%	·	·	·	·
CCOc1ccc(C(=O)O/N=C(\N)c2ccccn2)cc1	0.1%	1.8%	12.6µM*	?	-1.2%	?
CCOC(=O)C(C)N1C(=O)S/C(=C\c2ccc(-c3ccccc3C(=O)O)o2)C1=O (stereo not given)	-14.3%	12.6µM*	·	-25.3%	-1.1%	0.2%
C/C(=N/NC(N)=S)c1ccc(Br)s1	5.2%	20.0%	1.8%	-6.5%	?	20µM*
C=C1c2cccc(O)c2C(=O)C2C(=O)[C@]3(O)C(=O)C(C(N)=O)C(=O)[C@@H](N(C)C)[C@@H]3[C@@H](O)[C@H]12 (stereo not given in full)	·	8.91µM*	-27.7%	?	-0.9%	-0.1%
CC1(C)SC(=S)N(/N=C/c2ccccc2O)C1N(O)C(=O)Nc1ccccc1 (stereo not given)	27.1%	1µM*	0.9%	1.4%	0.4%	?
CC(C)(C)C(=O)N1CCC2CC1c1cc(-c3ccc4c(c3)OCO4)ccc12 (stereo not given)	·	-0.9%	·	·	·	·
COc1ccc2ncnc(NCC3CCCO3)c2c1-c1ccc2c(c1)OCO2 (stereo not given)	-21.1%	·	·	·	·	·
Cc1cc(=O)c(C(=O)N[C@@H](C(=O)N[C@@H]2C(=O)N3C(C(=O)O)=C(CSc4nnnn4C)CS[C@H]23)c2ccc(O)cc2)c[nH]1	·	17.4%	·	·	·	·
O=C(N/N=C/c1ccc(F)cc1)c1cc(-c2ccco2)nc2ccccc12	·	10µM*	?	-5.2%	-0.1%	5.9%
C[C@H]1c2cccc(O)c2C(O)=C2C(=O)[C@]3(O)C(O)=C(C(N)=O)C(=O)[C@@H](N(C)C)C3[C@@H](O)C21 (stereo not given in full)	2.4%	41.7%	i	1.6%	0.2%	2.3%
COc1ccc(CCNc2nc(-c3ccc(F)cc3)c(CC(=O)O)s2)cc1OC	34.0%	11.2µM*	-8.2%	-6.1%	0.0%	?
Cc1cc2c(cc(C(=O)OCC(=O)NCc3cccs3)n2C(C)C)o1	20.6%	-1.2%	-4.1%	-9.9%	-0.3%	8.2µM*
Cc1ccc(-c2ccc(/C=N\n3cnnc3)o2)c(Br)c1	-2.1%	-3.6%	i	-0.2%	3.3%	?
CCCCC(CC)CN=C(N)NC(N)=NCCCCCCN=C(N)NC(N)=NCC(CC)CCCC (stereo not given)	32.0%	15.8µM*	i	?	0.4%	?
Cc1cc(NS(=O)(=O)c2ccc(NC(=O)COc3c(C)cc(Br)cc3C)cc2)no1	?	7.94µM*	i	-0.7%	0.4%	?
CCOC(=O)c1cc(-c2ccc(OC)cc2)nn1-c1ccccc1C(=O)O	-2.8%	11.2µM*	?	-2.0%	-0.4%	-4.1%
SMILES	Pin1 inhibitor	GLS inhibitor	PGK inhibitor	Tb PFK block	B2AR arrestin	BCR signal inh
C/C(CC(=O)Nc1ccc(Cl)cc1Cl)=N\NC(N)=S	-14.9%	17.6%	6.6%	2.5%	-0.5%	-0.6%
CCc1ccc(O)c(N=Cc2ccccc2O)c1	4.5%	0.8%	i	-1.4%	0.3%	?
C[C@H](Oc1ccccc1)C(=O)N[C@@H]1C(=O)N2[C@@H]1SC(C)(C)[C@@H]2C(=O)O	·	-3.4%[20 µM]	·	·	·	·
NC(=O)C1CCN(c2nccc(-c3ccc(Br)cc3)n2)CC1	2.0%	·	·	·	·	·
CC=CC1=C(C(=O)O)N2C(=O)[C@H](NC(=O)[C@H](N)c3ccc(O)cc3)[C@@H]2SC1	·	23.6%	·	·	·	·
c1ccc(Nc2ccccn2)nc1	-6.4%	-1.7%	-4.1%	-0.1%	-1.0%	?
COc1ccccc1Cn1c(=S)[nH]c2cc(C(=O)NCC(OC)OC)ccc2c1=O	-0.8%	10µM*	8.3%	0.6%	0.5%	2.0%
Cc1ccc(-n2c(=S)[nH]c3sc4c(c3c2=O)CCc2ccccc2-4)cc1	-0.5%	10.8%	6.3%	8.3%	-0.2%	-11.5%
O=C(c1ccco1)N1CCN(c2nc(-c3ccc(Br)cc3)cs2)CC1	2.0%	·	·	·	·	·
O=[S+]([O-])(c1cc2ccccc2o1)N1CCN([S+](=O)([O-])c2c(F)cccc2F)CC1	2.1%	·	·	·	·	·
Cc1cc(NS(=O)(=O)c2ccc(NC(=O)COc3ccc(Br)cc3C)cc2)no1	-2.5%	14.9%	-6.0%	·	·	·
O=c1c2ccccc2nc2sc(NCc3ccc([S+](=O)([O-])c4ccccc4)cc3)nn12	-2.2%	·	·	·	·	·
Cc1ccc2nc(Cl)c(C3CC(c4ccco4)=NN3C(=O)CCCC(=O)O)cc2c1 (stereo not given)	?	-3.7%	0.7%	1.6%	-0.4%	?
CC(C1CC2CCC1C2)n1c(-c2ccco2)n[nH]c1=S (stereo not given)	0.8%	11.2µM*	7.3%	0.0%	0.2%	5.1%
COc1ccc(CC(=O)n2[nH]c(=O)ccc2=O)cc1OC	2.9%	10µM*	0.8%	-25.3%	0.3%	8.4%

Assay outcomes as filed in PubChem BioAssay.
